Values joined by “and” are separate entries in the source; they are usually repeats but may differ in a detail not shown here. Identical values can stand only once. In all, about 5,500 compounds went through this assay and about 2,000 (36%) were called active. Inconclusive results (about 18%) are left out. Rule as the data show it: active = normalized growth mostly below about 0.91 (no sharp cut-off); inconclusive = no clear call, values can overlap the other calls; inactive = mostly above about 0.92. The list shows a part of the results.
Assay: chemical genetic growth profiling, strain panel (AID 1159580);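 also: tested at 20 µM; growth read once vehicle control cultures reached saturation at 30 °C; 1 = growth at the plate median or of vehicle wells; lower values mean less growth of the strain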
Conditions: S. cerevisiae deletion strains, growth OD

Measured: normalized growth

COc1ccc2cc([C@H](C)CO)ccc2c1
inactive: locus YAL013W, strain DEP1, stronger effect = lower value 0.982 | locus YAL021C, strain ccr4, stronger effect = lower value 1.04 | locus YAL026C, strain drs2, stronger effect = lower value 1.01 | locus YAL030W, strain snc1, stronger effect = lower value 1 | locus YBL061C, strain skt5, stronger effect = lower value 1.01 | locus YBR009C, strain hhf1, stronger effect = lower value 1.01 | locus YBR021W, strain FUR4, stronger effect = lower value 1.02 | locus YBR023C, strain chs3, stronger effect = lower value 1.01 | locus YBR171W, strain sec66, stronger effect = lower value 1.01 | locus YBR229C, strain ROT2, stronger effect = lower value 0.947 | locus YBR231C, strain swc5, stronger effect = lower value 1.07 | locus YBR279W, strain paf1, stronger effect = lower value 1.01 | locus YCL011C, strain gbp2, stronger effect = lower value 1.01 | locus YCL016C, strain dcc1, stronger effect = lower value 1.01 | locus YCL029C, strain bik1, stronger effect = lower value 0.976 | locus YCL061C, strain MRC1, stronger effect = lower value 1.02 | locus YCL069W, strain vba3, stronger effect = lower value 1.01 | locus YCR088W, strain abp1, stronger effect = lower value 0.936 | locus YDL005C, strain med2, stronger effect = lower value 1.02 | locus YDL035C, strain GPR1, stronger effect = lower value 0.955 | locus YDL040C, strain nat1, stronger effect = lower value 1.01 | locus YDL074C, strain BRE1, stronger effect = lower value 0.996 | locus YDL101C, strain DUN1, stronger effect = lower value 0.989 | locus YDL134C, strain PPH21, stronger effect = lower value 0.98 | locus YDL185W, strain tfp1, stronger effect = lower value 0.962 | locus YDL192W, strain arf1, stronger effect = lower value 0.966 | locus YDR001C, strain nth1, stronger effect = lower value 1.01 | locus YDR069C, strain doa4, stronger effect = lower value 1.02 | locus YDR101C, strain arx1, stronger effect = lower value 0.976 | locus YDR137W, strain rgp1, stronger effect = lower value 1.03 | locus YDR150W, strain NUM1, stronger effect = lower value 0.974 | locus YDR159W, strain sac3, stronger effect = lower value 1 | locus YDR162C, strain NBP2, stronger effect = lower value 0.961 | locus YDR195W, strain ref2 1.04 | locus YDR297W, strain sur2, stronger effect = lower value 1.01 | locus YDR318W, strain mcm21, stronger effect = lower value 0.98 | locus YDR334W, strain swr1, stronger effect = lower value 1.03 | locus YDR335W, strain msn5, stronger effect = lower value 1.02 | locus YDR388W, stronger effect = lower value 0.983 | locus YDR392W, strain spt3, stronger effect = lower value 1.03 | locus YDR502C, strain sam2, stronger effect = lower value 0.95 | locus YEL003W, strain gim4, stronger effect = lower value 1.01 | locus YEL037C, strain rad23, stronger effect = lower value 1.01 | locus YEL061C, strain CIN8 (second series), stronger effect = lower value 1.01 | locus YEL061C, strain CIN8, stronger effect = lower value 0.987 | locus YER015W, strain faa2, stronger effect = lower value 1.01 | locus YER016W, strain bim1, stronger effect = lower value 1.01 | locus YER110C, stronger effect = lower value 0.954 | locus YER111C, strain swi4, stronger effect = lower value 1.02 | locus YER155C, strain BEM2 (second series), stronger effect = lower value 1.01 | locus YER155C, strain BEM2, stronger effect = lower value 1.01 | locus YER167W, strain BCK2, stronger effect = lower value 0.975 | locus YFR010W, strain ubp6, stronger effect = lower value 1.02 | locus YGL078C, strain dbp3, stronger effect = lower value 0.982 | locus YGL086W, strain mad1, stronger effect = lower value 0.984 | locus YGL167C, strain pmr1, stronger effect = lower value 1.01 | locus YGL173C, strain kem1, stronger effect = lower value 1 | locus YGL227W, strain vid30, stronger effect = lower value 1 | locus YGL240W, strain doc1, stronger effect = lower value 1.01 | locus YGL248W, strain PDE1, stronger effect = lower value 0.98 | locus YGL253W, strain hxk2, stronger effect = lower value 1.03 | locus YGR078C, strain PAC10, stronger effect = lower value 0.987 | locus YGR135W, strain pre9, stronger effect = lower value 0.949 | locus YGR229C, strain SMI1, stronger effect = lower value 0.979 | locus YGR252W, strain gcn5, stronger effect = lower value 0.894 | locus YHR013C, strain ard1, stronger effect = lower value 1.07 | locus YHR027C, strain rpn1, stronger effect = lower value 1.01 | locus YHR030C, strain SLT2, stronger effect = lower value 0.985 and 0.928 | locus YHR079C, strain IRE1 (second series), stronger effect = lower value 0.979 | locus YHR079C, strain IRE1, stronger effect = lower value 0.95 | locus YHR094C, strain hxt1, stronger effect = lower value 0.981 | locus YHR129C, strain ARP1, stronger effect = lower value 0.995 | locus YHR142W, strain chs7, stronger effect = lower value 1.02 | locus YHR200W, strain rpn10, stronger effect = lower value 0.973 | locus YIL066C, strain RNR3, stronger effect = lower value 0.969 | locus YIL073C, strain SPO22, stronger effect = lower value 0.954 | locus YIL125W, strain kgd1, stronger effect = lower value 0.974 | locus YIR030C, strain dcg1, stronger effect = lower value 0.975 | locus YJL092W, strain hpr5, stronger effect = lower value 1.01 | locus YJL095W, strain BCK1 (second series), stronger effect = lower value 1 | locus YJL095W, strain BCK1, stronger effect = lower value 0.996 and 0.935 | locus YJL115W, strain asf1, stronger effect = lower value 1.02 | locus YJL129C, strain trk1, stronger effect = lower value 1.02 | locus YJL134W, strain LCB3, stronger effect = lower value 0.984 | locus YJL154C, strain vps35, stronger effect = lower value 1.01 | locus YJL164C, strain tpk1, stronger effect = lower value 1.01 | locus YJL166W, strain qcr8, stronger effect = lower value 1.01 | locus YJL168C, strain set2, stronger effect = lower value 0.982 | locus YJL187C, strain SWE1 (second series), stronger effect = lower value 0.982 | locus YJL187C, strain SWE1, stronger effect = lower value 1.01 | locus YJR043C, strain POL32, stronger effect = lower value 0.994

Source: PubChem BioAssay AID1159580 (chemical genetic matrix, 2015)
